PubChem BioAssay (NCATS)
Records with an inconclusive call do not appear. Entries that show only a call come without a potency. The source made the active and inactive calls. The call rests on the fitted dose curve; in most records, active means well fitted inhibition curve with a large enough effect; inconclusive means small, poorly fitted or top-dose-only effect; inactive means flat fitted curve, though single readings scatter.

molecular target: Voltage-gated inwardly rectifying potassium channel KCNH2 (Homo sapiens) (UniProt Q12809); assay: qHTS Assay for Small Molecule Inhibitors of the Human hERG Channel Activity (AID 588834); settings: U2OS BacMam hERG, FluxOR thallium flux fluorescence; series mostly up to 46.1 µM;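 further: lower thallium flux fluorescence means stronger hERG block; nearly all actives have a fitted effect of over 50% in size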
Sequence (Q12809 whole entry, looked up): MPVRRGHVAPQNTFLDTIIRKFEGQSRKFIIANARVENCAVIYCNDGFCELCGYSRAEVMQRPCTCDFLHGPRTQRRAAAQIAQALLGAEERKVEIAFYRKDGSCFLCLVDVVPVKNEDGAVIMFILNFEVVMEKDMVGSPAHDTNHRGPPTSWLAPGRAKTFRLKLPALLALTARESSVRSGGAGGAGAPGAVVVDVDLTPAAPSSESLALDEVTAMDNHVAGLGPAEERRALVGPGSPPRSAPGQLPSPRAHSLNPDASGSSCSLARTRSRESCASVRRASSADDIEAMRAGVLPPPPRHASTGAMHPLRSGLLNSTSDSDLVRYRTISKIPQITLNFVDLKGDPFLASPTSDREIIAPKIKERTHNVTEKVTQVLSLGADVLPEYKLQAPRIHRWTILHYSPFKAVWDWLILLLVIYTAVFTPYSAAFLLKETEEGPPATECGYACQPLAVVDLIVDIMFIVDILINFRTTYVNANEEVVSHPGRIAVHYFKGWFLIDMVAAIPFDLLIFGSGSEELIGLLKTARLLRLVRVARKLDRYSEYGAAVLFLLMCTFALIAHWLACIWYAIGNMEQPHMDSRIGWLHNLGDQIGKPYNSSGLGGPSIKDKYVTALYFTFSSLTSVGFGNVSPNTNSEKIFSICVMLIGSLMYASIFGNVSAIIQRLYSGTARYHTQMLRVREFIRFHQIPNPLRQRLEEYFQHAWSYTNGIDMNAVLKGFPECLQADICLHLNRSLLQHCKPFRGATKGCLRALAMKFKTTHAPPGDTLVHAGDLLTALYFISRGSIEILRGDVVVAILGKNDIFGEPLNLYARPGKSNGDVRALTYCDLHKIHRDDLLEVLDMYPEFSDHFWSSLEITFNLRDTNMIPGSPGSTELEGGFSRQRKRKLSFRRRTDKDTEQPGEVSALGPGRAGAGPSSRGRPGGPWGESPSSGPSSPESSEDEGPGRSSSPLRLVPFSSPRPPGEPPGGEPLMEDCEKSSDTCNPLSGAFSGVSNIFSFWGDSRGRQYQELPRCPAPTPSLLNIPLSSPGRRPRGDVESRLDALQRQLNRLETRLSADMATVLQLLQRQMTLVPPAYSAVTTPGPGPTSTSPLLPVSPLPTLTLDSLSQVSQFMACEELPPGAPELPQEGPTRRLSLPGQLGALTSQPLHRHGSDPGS
Method in brief: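 Thallium-flux (FluxOR) read-out on FDSS: fluorescence read 10 s before and 2 min after stimulation buffer. hERG-BacMam-transduced U2OS cells, compound exposure about 10 min. AC50 by standard Hill equation.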
Potency means the concentration at half of the fitted maximal effect.

| Structure (SMILES) | Potency |
| --- | --- |
| CCOc1ccccc1O[C@H](c1ccccc1)[C@H]1CNCCO1 | inactive |
| CC1(c2ccccc2)OC(C(=O)O)=CC1=O (configuration not stated) | inactive |
| NS(=O)(=O)c1cc(C2(O)NC(=O)c3ccccc32)ccc1Cl (configuration not stated) | inactive |
| CC(C)=CCC[C@@](C)(O)[C@H]1CC=C(C)CC1 | inactive |
| CC[C@]12CCCN3CCc4c(n(c5ccccc45)[C@@](O)(C(=O)OC)C1)[C@@H]32 | 398 nM (active) |
| CO[C@@]1(NC(=O)C(C(=O)O)c2ccc(O)cc2)C(=O)N2C(C(=O)O)=C(CSc3nnnn3C)CO[C@@H]21 (some centres not stated) | inactive |
| C[C@]1(Cn2ccnn2)[C@H](C(=O)O)N2C(=O)C[C@H]2S1(=O)=O | inactive |
| NC(=O)N[C@@H](CCC(=O)O)C(=O)O | inactive |
| CC1(C)S[C@@H]2[C@H](NC(=O)C(C(=O)O)c3ccccc3)C(=O)N2[C@H]1C(=O)O (some centres not stated) | inactive |
| OCCN1C[C@H](O)[C@@H](O)[C@H](O)[C@H]1CO | inactive |
| CC(=O)N[C@@H](CC(C)C)C(=O)O | inactive |
| CC(=O)N(CC(O)CN(C(C)=O)c1c(I)c(C(=O)NCC(O)CO)c(I)c(C(=O)NCC(O)CO)c1I)c1c(I)c(C(=O)NCC(O)CO)c(I)c(C(=O)NCC(O)CO)c1I (configuration not stated) | inactive |
| C/C(=C(\CCO)SS/C(CCO)=C(\C)N(C=O)Cc1cnc(C)nc1N)N(C=O)Cc1cnc(C)nc1N | inactive |
| CCCCCOC(=O)Nc1nc(=O)n([C@@H]2O[C@H](C)[C@@H](O)[C@H]2O)cc1F | inactive |
| CN[C@@H]1[C@H](O)[C@H](NC)[C@H]2O[C@@]3(O)C(=O)C[C@@H](C)O[C@H]3O[C@@H]2[C@H]1O | inactive |
| COc1ccccc1OCC(O)CO (configuration not stated) | inactive |
| CC(=O)N1C[C@H](O)C[C@H]1C(=O)O | inactive |
| NC(=O)NC1NC(=O)NC1=O (configuration not stated) | inactive |
| C[N+](C)(C)CC(O)CC(=O)[O-] (configuration not stated) | inactive |

| Structure (SMILES) | Potency |
| --- | --- |
| C/C=C1\[C@H]2C=C(C)C[C@]1(N)c1ccc(=O)[nH]c1C2 | inactive |
| CCCNC(C)C(=O)Nc1c(C)csc1C(=O)OC (configuration not stated) | inactive |
| COCC(=O)Nc1c(I)c(C(=O)NCC(O)CO)c(I)c(C(=O)N(C)CC(O)CO)c1I (configuration not stated) | inactive |
| O=c1[nH]c(=O)n([C@H]2C[C@H](O)[C@@H](CO)O2)cc1I | inactive |
| CCOC(=O)[C@H](CCc1ccccc1)N[C@@H](C)C(=O)N1Cc2cc(OC)c(OC)cc2C[C@H]1C(=O)O | inactive |
| O=C(O)/C=C/c1ccc(Cn2ccnc2)cc1 | inactive |
| O=C(O)C(S)C(S)C(=O)O (configuration not stated) | inactive |
| CN[C@@H]1[C@@H](O)[C@@H](O[C@@H]2[C@H](O)[C@H](O[C@H]3OC(CN)=CC[C@H]3N)[C@@H](N)C[C@H]2N)OCC1(C)O (some centres not stated) | inactive |
| C[n+]1ccccc1/C=N/O | inactive |
| COc1ccc(-c2cc(=O)c3c(O)cc(O[C@@H]4O[C@H](CO[C@@H]5O[C@@H](C)[C@H](O)[C@@H](O)[C@H]5O)[C@@H](O)[C@H](O)[C@H]4O)cc3o2)cc1O | inactive |
| C=CCN1C[C@H](C(=O)N(CCCN(C)C)C(=O)NCC)C[C@@H]2c3cccc4[nH]cc(c34)C[C@H]21 | inactive |
| CC(=O)[C@@]1(O)CC[C@H]2[C@@H]3C[C@H](C)C4=CC(=O)C=C[C@]4(C)[C@@]3(F)[C@@H](O)C[C@@]21C | inactive |
| COC(=O)N/N=C/c1c[n+]([O-])c2ccccc2[n+]1[O-] | inactive |
| CCOC(=O)OC(C)OC(=O)[C@@H]1N2C(=O)[C@@H](NC(=O)[C@H](N)c3ccccc3)[C@H]2SC1(C)C (some centres not stated) | inactive |
| C[N+]1(C)CCCC(OC(=O)C(O)(c2ccccc2)c2ccccc2)C1 (configuration not stated) | inactive |
| C/C=C/C(=O)N(CC)c1ccccc1C | inactive |
| O=C(O)[C@@H]1[C@H]2C[C@H]3c4[nH]c5ccccc5c4CCN3C[C@@H]2CC[C@@H]1O | inactive |
| CC(=O)OCC(=O)[C@@]1(O)CC[C@H]2[C@@H]3CCC4=CC(=O)C=C[C@]4(C)[C@@]3(F)[C@@H](O)C[C@@]21C | inactive |
